Bioassay records (PubChem BioAssay)
Only a selection was taken, and hits are over-represented in it overall.
TbREL1 inh: TbREL1 RNA ligase inhibitors, primary screen, biochemical, FRET fluorescence. RNA-editing ligase 1, mitochondrial (Trypanosoma brucei brucei), P86926. TbREL1 RNA ligation. inhibition, % at 9.66 µM. actives 0.49% (n = 89,000). AID 1117264, 2014;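 active means inhibition above the mean inhibition across all screened compounds plus 3 SD, cut at about 11% in these data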;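 further: 0% = plate median of test wells and 100% = NSC42067 control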
Target sequence (P86926 whole entry, looked up): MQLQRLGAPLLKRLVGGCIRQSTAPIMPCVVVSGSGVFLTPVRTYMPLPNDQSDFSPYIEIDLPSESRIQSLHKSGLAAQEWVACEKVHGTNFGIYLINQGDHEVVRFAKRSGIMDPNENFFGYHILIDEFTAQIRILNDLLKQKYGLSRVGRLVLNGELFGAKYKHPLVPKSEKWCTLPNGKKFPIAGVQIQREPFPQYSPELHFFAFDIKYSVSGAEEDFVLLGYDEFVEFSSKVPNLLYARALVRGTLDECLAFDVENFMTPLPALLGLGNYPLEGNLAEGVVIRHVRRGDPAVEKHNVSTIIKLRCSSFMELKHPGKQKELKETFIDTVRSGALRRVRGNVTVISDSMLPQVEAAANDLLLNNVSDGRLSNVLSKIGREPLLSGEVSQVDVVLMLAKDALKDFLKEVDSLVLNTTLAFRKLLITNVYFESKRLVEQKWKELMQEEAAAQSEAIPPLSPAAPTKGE
TbREL1 confirm: TbREL1 RNA ligase inhibitors, confirmation, biochemical, FRET fluorescence, triplicate. actives 37% (n = 390). shares compounds with TbREL1 inh. inhibition, % at 9.66 µM. TbREL1 RNA ligation;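 active means mean inhibition across replicates above a set limit taken from the earlier primary screen, cut at about 11% in these data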;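 further: 0% = REL1 with substrate and DMSO and 100% = REL1 plus control inhibitor NSC42067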
The depositor's hits bear a star.

SMILES	TbREL1 inh	others
Nc1nc2ncccc2cc1C(=O)NC1CC1	0
COC(=O)C[C@@H]1CC[C@H]2[C@@H](COc3ccc(NC(=O)Nc4cccc(F)c4)cc3C(=O)N2C)O1	-1
Cc1ccc(OCc2nn3c(C4CCCCC4)nnc3s2)cc1	3
C/C(=N\NC(=O)C1CC1)c1ccc(C)c(C)c1	-2
O=C(Nc1cc(Cl)ccc1F)C1CCCN(c2nnc(-n3cccc3)s2)C1 (centres undefined)	0
O=C(Nc1nc2ccccc2s1)c1ccc(F)cc1	15*	TbREL1 confirm=7
COC(=O)c1cc(C)oc1C	0
CC(C)[C@H](NC(=O)c1ccc(Cl)cc1Cl)C(=O)N1CCC[C@H]1C(=O)NCCc1ccccc1Cl	2
Cc1ccc(-n2c(SCC(=O)N/N=C/C=C\c3ccco3)nnc2-c2ccccc2)cc1	-6
CC(C)(C)c1ccc(S(=O)(=O)N2CCCC(C(=O)NCCN3CCC(Cc4ccccc4)CC3)C2)cc1 (centres undefined)	9
N#Cc1ccccc1S(=O)(=O)N1CCN(CC(O)CN2CCOCC2)CC1 (centres undefined)	20*	TbREL1 confirm=11
COc1ccc(/C=N/NC(=O)c2cccc(NC(=O)c3ccccc3Cl)c2)cc1	2
COC(=O)[C@]12CCCCC=C1N(Cc1ccc(OC)cc1)C(=O)[C@@H]2CC(=O)NCCc1ccccc1OC	-5
COc1cccc(C(=O)N[C@@H](Cc2cccnc2)C(=O)N2CCC[C@H]2C(=O)NC2CCCC2)c1	7
COC(=O)c1ccc(N2C(=O)CC(SCC(=O)Nc3ccc(OC)cc3)C2=O)cc1 (centres undefined)	13*	TbREL1 confirm=3
COc1cc(NC(=O)c2cnc(N)s2)cc(C(=O)Nc2cccc(C(F)(F)F)c2)c1	32*	TbREL1 confirm=21*
O=C1COc2ccc(C(=O)COC(=O)/C=C/c3ccc(Br)o3)cc2N1	18*	TbREL1 confirm=10
CCOC(=O)Cn1c(=NC(=O)CC)sc2c(C)cc(C)cc21	-1
CC1CCCCN1C(=O)c1ccc(CNC(=O)c2cccc(Br)c2)cc1 (centres undefined)	0
CNC(C)C(=O)NC(C(=O)N1CCCC1C(=O)Nc1cccc2ncccc12)C(C)C (centres undefined)	-3
COCCCN1C(=O)C(CC(=O)NC2CC2)CC(C(=O)N(C(C)C)C(C)C)=C1C (centres undefined)	4
C/C(=N\Nc1cc(N2CCOCC2)nc(C)n1)c1cccc([N+](=O)[O-])c1	12*	TbREL1 confirm=2
COc1ccccc1NC(=S)OCCN1CCCC12CCC(c1ccccc1)CC2 (centres undefined)	1
CC(C)(C)c1ccc(-c2nnc3n2N=C(c2ccc(Cl)cc2)CS3)cc1	1
O=C(NC1CCCc2c1cnn2-c1ccc(F)cc1F)c1ccccc1 (centres undefined)	2
SMILES	TbREL1 inh	others
O=S(=O)(c1ccc(Br)cc1)N1CCN=C1SCc1cccc(F)c1	11*	TbREL1 confirm=3
C[C@@H]1COc2cc(N3CCC[C@@H]3CO)ccc2S(=O)(=O)N1	5
CCN1CCCCC(NC(=O)Cc2ccccc2)C1=O (centres undefined)	4
O=C(NCc1ccco1)C1CCCN(S(=O)(=O)c2ccccc2[N+](=O)[O-])C1 (centres undefined)	-1
COC(=O)C1=C(C)N(Cc2ccccc2)C(=S)NC1c1cccc(Br)c1 (centres undefined)	-5
CCCC1CCC2(CC1)CCC2OC(=O)Nc1cccc(Cl)c1 (centres undefined)	3
O=C(NCCc1nc2ccccc2n1CCOc1cc(F)ccc1F)C1CCCCC1	2
CC(=O)Nc1ccc(S(=O)(=O)N2CCN(c3ccc(C(C)=O)cc3)CC2)cc1	5
C[C@@H]1CCN(C2CC2)S(=O)(=O)c2c(cccc2N2CCC[C@H]2C)O1	3
COC(=O)C(Cc1ccc(O)cc1)NC(=O)Cn1cc(C)c(=O)[nH]c1=O (centres undefined)	11*	TbREL1 confirm=3
O=C(CSc1nnc(-c2ccncc2)n1-c1ccccc1)Nc1ccc2c(c1)OCCO2	-3
COC(=O)C1=C(C)N(C)C(=NCc2ccc(C(F)(F)F)cc2)NC1c1ccc(F)cc1 (centres undefined)	7
COc1cccc(NC(=O)CSc2nnc(-c3ccco3)c(-c3ccco3)n2)c1	11*	TbREL1 confirm=5
Oc1cc2c(cc1O)[C@H]1c3ccc(O)c(O)c3OC[C@@]1(O)C2	21*	TbREL1 confirm=62*
COC(=O)[C@]12C[C@H](CC(=O)N3CCN(C(=O)c4ccco4)CC3)C(=O)N(Cc3cccc4ccccc34)C1=C[C@H](C1CCCC1)O[C@@H]2C	-4
Cc1ccccc1CN1CCCCC(NC(=O)c2cccc(F)c2)C1=O (centres undefined)	-2
Cc1cc(C)cc(N(CC(=O)NC2CCC(C)CC2)S(=O)(=O)c2ccc([N+](=O)[O-])cc2)c1 (centres undefined)	-1
COC(=O)C1=C(C)N(Cc2ccccc2C(F)(F)F)C(=NCC2CC2)NC1c1ccc(F)cc1 (centres undefined)	12*	TbREL1 confirm=11*
COC(=O)C1=C(C)N(Cc2ccccc2C(F)(F)F)C(=NCc2ccc(OC)cc2)NC1c1cccc(F)c1 (centres undefined)	14*	TbREL1 confirm=19*
Cc1ccc(-c2nn(-c3ccccc3)cc2/C=C/C(=O)O)o1	11*	TbREL1 confirm=4
Cc1ccc2c(c1)-c1c(cnn1CC(=O)NCCc1ccc(O)cc1)CO2	-1
O=Nc1c(O)n(Cc2ccccc2)c2ccccc12	-1
O=C(NCC(c1ccccc1)c1ccccc1)[C@H](Cc1c[nH]c2ccccc12)NC1(C(=O)NC2CCCCC2)CCN(Cc2ccccc2)CC1	-4
CCC(C)[C@H](NC(=O)[C@H](Cc1ccccc1)NC(=O)OC(C)(C)C)C(=O)NCc1ccccc1Br (some centres undefined)	8
O=C(c1ccco1)N1CCN=C1SCc1cccc(F)c1	1
SMILES	TbREL1 inh	others
CCOC(=O)[C@@]12CCC3=C1N(CCC3)C(=O)[C@H](CC(=O)N1CCC(c3ccccc3)CC1)C2	1
O=C(NCCc1nnc2ccc(NCc3ccc(Cl)cc3)nn12)c1ccccc1	0
CN(C)CCCN(C(=O)c1ccc(C(=O)c2ccccc2)cc1)c1nc2c(F)cccc2s1	4
COc1cccc(N2CCN(C(=O)CSc3nc4ncccc4[nH]3)CC2)c1	3
Cc1cccc(-c2nnc(SCC(=O)Nc3ccc(-c4nc5ccc(C)cc5s4)cc3)n2Cc2ccco2)c1	-3
CNCC/C=C1/c2ccccc2CSc2ccccc21	5
Nc1cccc2cc(S(=O)(=O)O)ccc12	26*	TbREL1 confirm=10
Cc1ccc(-c2cc(C(=O)NN=Cc3c4ccccc4cc4ccccc34)[nH]n2)cc1C	3
Cc1ccc(S(=O)(=O)N2CCC(C(=O)NCc3cccs3)CC2)cc1	-1
Cc1ccc(OCCN2CCN(C)CC2)c([N+](=O)[O-])c1	12*	TbREL1 confirm=6
Nc1ccc2c(S(=O)(=O)O)cccc2c1S(=O)(=O)O	11
Nc1nnc(SCC(=O)c2ccc3ccccc3c2)s1	-2
Cc1cc(NC(=O)c2ccc(NS(=O)(=O)c3ccc(C)c(C)c3)cc2)no1	1
COc1cccc(C(=O)n2ccc3ccc(-c4ccc5ccn(C(=O)c6cccc(OC)c6)c5c4)cc32)c1	0
COC(=O)C1=C(C)N(Cc2ccccc2C(F)(F)F)C(=NCc2ccccc2)NC1CCc1ccccc1 (centres undefined)	21*	TbREL1 confirm=20*
COC(=O)C1=C(C)N(Cc2ccc(Cl)cc2)C(=S)NC1c1cccc(Br)c1 (centres undefined)	-3
Cc1nn(-c2ccccc2)c2sc(C(=O)N3CCC4(CC3)OCCO4)cc12	1
COC(=O)[C@]12C[C@H](CC(=O)NCc3ccc(OC)c(OC)c3)C(=O)N(Cc3ccc(Cl)cc3Cl)C1=C[C@H](C(C)C)O[C@@H]2C1CC1	-2
COc1ccc(-c2noc(C3CCCN(C(=O)Nc4cccc(C)c4)C3)n2)cc1 (centres undefined)	4
COc1ccc(C[C@@H]2CN3C(=NC[C@@H]3C)N2C[C@H](C)NC(=O)CCC2CCCCC2)cc1	6
CCN1C(=NCc2cc(OC)c(OC)c(OC)c2)N[C@@H](c2cccc(C(F)(F)F)c2)C(C(=O)OC)=C1C	0
COC(=O)C1=C(C)N(Cc2ccccc2)C(=NCc2ccc3c(c2)OCO3)N[C@H]1c1ccccc1	9
